# Assay results from PubChem BioAssay (NCATS).
# Inconclusive results are not listed. A call without a number means that no potency is given here. Activity calls are given as the source filed them. Unless noted, calls follow the shape of the dose curve; as a rule, active = well fitted curve in the direction sought with a large enough effect; inconclusive = small, poorly fitted or top-dose-only effect, or another doubt; inactive = no such curve, though single readings can be large; an effect the other way counts as inactive or inconclusive.
# What was measured:
# [1] = biological target: ATP-dependent 6-phosphofructokinase (Trypanosoma brucei brucei) (UniProt O15648); experiment: qHTS Assay to Find Inhibitors of T. brucei phosphofructokinase: hit validation (AID 492961);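 also: luminescence reports ADP formed as PFK phosphorylates fructose-6-phosphate with ATP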
# Sequence of ATP-dependent 6-phosphofructokinase (Trypanosoma brucei brucei) (O15648 whole entry, looked up): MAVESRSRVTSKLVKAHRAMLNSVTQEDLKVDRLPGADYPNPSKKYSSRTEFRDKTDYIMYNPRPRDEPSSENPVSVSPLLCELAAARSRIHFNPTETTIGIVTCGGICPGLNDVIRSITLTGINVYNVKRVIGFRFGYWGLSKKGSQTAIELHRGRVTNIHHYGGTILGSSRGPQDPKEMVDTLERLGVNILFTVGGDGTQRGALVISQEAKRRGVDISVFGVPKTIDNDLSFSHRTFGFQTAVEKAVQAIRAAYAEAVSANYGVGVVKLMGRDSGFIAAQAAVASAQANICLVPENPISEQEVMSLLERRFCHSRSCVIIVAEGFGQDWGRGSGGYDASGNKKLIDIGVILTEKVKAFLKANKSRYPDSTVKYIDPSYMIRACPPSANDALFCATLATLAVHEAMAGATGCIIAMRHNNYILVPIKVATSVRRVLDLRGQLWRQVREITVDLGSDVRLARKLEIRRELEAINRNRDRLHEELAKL
# Summary of the method: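 In this biochemical qHTS validation, titrated compounds were tested against 1.25 nM PFK with 0.1 mM ATP and 0.5 mM F6P. Percent activity came from controls lacking or containing enzyme.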
# [2] = biological target: Ubiquitin carboxyl-terminal hydrolase 1 (Homo sapiens) (UniProt O94782); experiment: Inhibitors of USP1/UAF1: Pilot qHTS (AID 504865);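 also: rhodamine fluorescence freed from ubiquitin-rhodamine substrate followed over time; top concentration of the series differs between compounds; nearly all actives have a fitted effect of over 35% in size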
# Sequence of Ubiquitin carboxyl-terminal hydrolase 1 (Homo sapiens) (O94782 whole entry, looked up): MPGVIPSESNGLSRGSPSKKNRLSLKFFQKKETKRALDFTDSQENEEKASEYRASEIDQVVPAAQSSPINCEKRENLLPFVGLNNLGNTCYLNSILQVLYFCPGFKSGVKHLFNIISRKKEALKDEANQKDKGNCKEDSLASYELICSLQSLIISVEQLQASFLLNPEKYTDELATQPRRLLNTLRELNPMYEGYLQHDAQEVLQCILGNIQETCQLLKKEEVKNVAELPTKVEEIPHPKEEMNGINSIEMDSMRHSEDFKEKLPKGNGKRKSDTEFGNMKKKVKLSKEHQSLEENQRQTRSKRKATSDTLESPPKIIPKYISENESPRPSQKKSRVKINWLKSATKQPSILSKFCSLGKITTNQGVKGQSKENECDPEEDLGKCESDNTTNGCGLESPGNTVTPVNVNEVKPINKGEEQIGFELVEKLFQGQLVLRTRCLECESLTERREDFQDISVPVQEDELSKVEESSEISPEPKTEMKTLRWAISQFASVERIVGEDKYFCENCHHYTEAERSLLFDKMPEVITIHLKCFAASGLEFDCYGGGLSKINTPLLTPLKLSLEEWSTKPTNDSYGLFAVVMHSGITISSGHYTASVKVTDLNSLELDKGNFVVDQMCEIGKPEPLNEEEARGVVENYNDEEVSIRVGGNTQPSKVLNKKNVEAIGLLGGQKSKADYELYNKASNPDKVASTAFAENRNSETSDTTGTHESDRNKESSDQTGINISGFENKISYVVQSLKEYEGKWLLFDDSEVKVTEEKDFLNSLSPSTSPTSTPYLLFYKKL
# Summary of the method: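 USP1/UAF1 complex at 1 nM preincubated 15 min at room temperature with compound, then Ub-Rho substrate added at 150 nM final. Fluorescence (480/540 nm) read kinetically in 50 mM HEPES pH 7.8, 0.5 mM EDTA, 1 mM TCEP, 0.1 mg/ml BSA, 0.01% Tween-20.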
# [3] = biological target: Luciferin 4-monooxygenase (Photinus pyralis) (UniProt P08659); experiment: Biochemical firefly luciferase enzyme assay for NPC (AID 624030);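 also: purified P. pyralis luciferase at 10 nM with luciferin and ATP substrate; nearly all actives have a fitted effect of over 70% in size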
# Sequence of Luciferin 4-monooxygenase (Photinus pyralis) (P08659 whole entry, looked up): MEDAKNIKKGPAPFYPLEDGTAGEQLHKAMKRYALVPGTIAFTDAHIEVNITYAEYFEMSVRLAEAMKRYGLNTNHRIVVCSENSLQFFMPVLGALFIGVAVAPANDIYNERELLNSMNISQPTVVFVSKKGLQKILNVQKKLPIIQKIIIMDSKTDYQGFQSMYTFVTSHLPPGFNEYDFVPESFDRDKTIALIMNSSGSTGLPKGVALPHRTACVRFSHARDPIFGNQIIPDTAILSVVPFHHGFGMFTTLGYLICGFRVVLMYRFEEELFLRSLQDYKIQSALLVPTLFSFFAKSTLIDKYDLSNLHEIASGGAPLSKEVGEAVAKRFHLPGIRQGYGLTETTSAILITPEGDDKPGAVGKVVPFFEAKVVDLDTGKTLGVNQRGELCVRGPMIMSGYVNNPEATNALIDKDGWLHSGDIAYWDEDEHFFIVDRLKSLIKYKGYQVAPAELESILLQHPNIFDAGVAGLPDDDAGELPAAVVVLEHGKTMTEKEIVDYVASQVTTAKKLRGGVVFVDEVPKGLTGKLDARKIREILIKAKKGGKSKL
# Summary of the method: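 Direct inhibition of firefly luciferase enzyme (10 nM final, 50 mM Tris Acetate) assessed by luminescence within 5 minutes. Percent activity scaled between DMSO and PTC124 positive control, with concentration-effect curves classified by fit quality and response.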
# [4] = S16 Schwann cell PMP22 intronic element firefly luciferase assay (AID 624032); also: nearly all actives have a fitted effect of over 30% in size
# Summary of the method: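 Luciferase reporter of PMP22 intronic-element expression in stably transfected S16 rat Schwann cells, read by ONE-Glo luminescence after 24 h compound exposure at 37 C. Activity scaled between DMSO (0%) and positive-control PTC124; concentration-effect curves quality-classified.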
# [5] = S16 Schwann cell PMP22 intronic element beta-lactamase assay (AID 624044; calls by dose curve; also: nearly all actives have a fitted effect of over 15% in size)
# Summary of the method: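 Beta-lactamase reporter under a PMP22 intronic regulatory element in stable S16 rat Schwann cells; 24 h compound exposure. 460 nm blue signal normalized between DMSO (0%) and potassium clavulanate, with 535 nm FRET tracking viability; curves classed by r2 and response.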
# Furin (Homo sapiens) = Furin (Homo sapiens) (UniProt P09958); experiment: Furin counterscreen qHTS for Zika virus inhibitors (AID 1347149);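 also: purified recombinant full-length human furin enzyme at 5 nM; fluorescence gain from furin cutting a BOC-RVRR-AMC peptide substrate over 15 min; top concentration of the series differs between compounds; nearly all actives have a fitted effect of over 70% in size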
# Sequence of Furin (Homo sapiens) (P09958 whole entry, looked up): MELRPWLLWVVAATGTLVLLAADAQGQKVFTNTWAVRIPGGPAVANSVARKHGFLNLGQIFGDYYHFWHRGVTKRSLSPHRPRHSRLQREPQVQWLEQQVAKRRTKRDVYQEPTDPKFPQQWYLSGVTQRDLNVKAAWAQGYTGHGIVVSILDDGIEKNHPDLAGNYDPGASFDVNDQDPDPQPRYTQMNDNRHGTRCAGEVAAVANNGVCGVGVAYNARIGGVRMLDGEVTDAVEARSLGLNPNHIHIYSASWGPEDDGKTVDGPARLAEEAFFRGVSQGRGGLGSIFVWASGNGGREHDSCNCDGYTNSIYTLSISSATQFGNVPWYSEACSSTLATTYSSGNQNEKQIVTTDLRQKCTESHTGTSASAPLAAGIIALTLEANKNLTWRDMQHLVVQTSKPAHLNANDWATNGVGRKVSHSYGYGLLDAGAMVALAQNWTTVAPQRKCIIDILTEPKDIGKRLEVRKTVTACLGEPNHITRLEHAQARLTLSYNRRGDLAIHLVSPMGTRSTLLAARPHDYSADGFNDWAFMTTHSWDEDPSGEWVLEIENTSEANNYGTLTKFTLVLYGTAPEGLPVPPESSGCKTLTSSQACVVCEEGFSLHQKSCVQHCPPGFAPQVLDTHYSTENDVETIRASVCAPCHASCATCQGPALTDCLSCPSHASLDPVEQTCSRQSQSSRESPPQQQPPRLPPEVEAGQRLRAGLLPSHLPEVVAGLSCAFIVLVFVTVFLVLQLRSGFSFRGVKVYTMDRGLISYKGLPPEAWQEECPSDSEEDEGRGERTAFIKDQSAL
# Summary of the method: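 Counterscreen measures cleavage of 2 microM BOC-RVRR-AMC, below its ~15 microM Km, by 5 nM full-length human furin at pH 7.0 after a 15-min compound preincubation. Inhibition derives from the 15-min fluorescence increase at 37C.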
# [6] = Vero cells viability qHTS for Zika virus inhibitors (AID 1347167)
# Summary of the method: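 Luminescent ATP readout (CellTiter Glo) after 30 min at 37 degrees C gives viability; cells in DMEM + 4% FBS were treated 24 to 48 hours with compound, following overnight attachment.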
# [7] = Tertiary RLuc qRT-PCR qHTS assay for Zika virus inhibitors (AID 1347169); also: potency is read from the fitted curve at half-maximal effect; nearly all actives have a fitted effect of over 55% in size
# Summary of the method: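 Vero cells (1,000/well) infected with recombinant ZIKV-RLuc (Cambodian) at MOI 1-2 after compound addition, 48-72 hrs at 37 degrees C. Live-cell Renilla luciferase substrate added; luminescence read after 1-1.5 hrs.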
# [8] = Primary qHTS for inhibitors of SARS-S pseudo-typed particle cell entry (AID 1479145; calls by dose curve; also: nearly all actives have a fitted effect of over 45% in size)
# [9] = Primary qHTS for inhibitors of MERS-S pseudo-typed particle cell entry (AID 1479149; calls by dose curve; also: nearly all actives have a fitted effect of over 60% in size)
# [10] = Primary qHTS to identify inhibitors of SARS-CoV-2 cell entry (AID 1645846; calls by dose curve; also: nearly all actives have a fitted effect of over 45% in size); conditions: activity change, negative = inhibition: at 57.1 µM (top of the series) unless noted
# Summary of the method: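 HEK293 cells stably expressing human ACE2, pre-treated 1 h with compound, then infected with MLV particles pseudotyped with Wuhan-Hu-1 spike (C-terminal 19-aa truncation). Luciferase luminescence after 48 h at 37 °C, normalised to spike PP and bald PP.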
# [11] = biological target: Glutathione peroxidase 1 (Homo sapiens) (UniProt P07203); experiment: Primary qHTS Assay for Inhibitors of Recombinant Selenoprotein Glutathione Peroxidase 1 (GPX1) (AID 1845191); also: nearly all actives have a fitted effect of over 65% in size
# Sequence of Glutathione peroxidase 1 (Homo sapiens) (P07203 whole entry, looked up): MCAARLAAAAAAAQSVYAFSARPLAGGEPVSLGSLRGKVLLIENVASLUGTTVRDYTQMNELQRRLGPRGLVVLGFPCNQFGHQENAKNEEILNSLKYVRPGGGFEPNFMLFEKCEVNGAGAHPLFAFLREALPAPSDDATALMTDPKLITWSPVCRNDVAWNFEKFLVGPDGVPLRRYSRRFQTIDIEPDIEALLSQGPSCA
# Summary of the method: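 NADPH consumption tracked by fluorescence at 340/450 nm between t=0 and t=15 min, room temperature. Final mix: 10 nM GPX1, 100 nM glutathione reductase, 1 mM GSH, 0.5 mM NADPH, 0.5 mM cumene hydroperoxide, 0.01% BSA; 30 min compound–enzyme preincubation.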
# [12] = biological target: Phospholipid hydroperoxide glutathione peroxidase GPX4 (Homo sapiens) (UniProt P36969); experiment: Primary qHTS Assay for Inhibitors of Recombinant Selenoprotein Glutathione Peroxidase 4 (GPX4) (AID 1845192); also: nearly all actives have a fitted effect of over 65% in size
# Sequence of Phospholipid hydroperoxide glutathione peroxidase GPX4 (Homo sapiens) (P36969 whole entry, looked up): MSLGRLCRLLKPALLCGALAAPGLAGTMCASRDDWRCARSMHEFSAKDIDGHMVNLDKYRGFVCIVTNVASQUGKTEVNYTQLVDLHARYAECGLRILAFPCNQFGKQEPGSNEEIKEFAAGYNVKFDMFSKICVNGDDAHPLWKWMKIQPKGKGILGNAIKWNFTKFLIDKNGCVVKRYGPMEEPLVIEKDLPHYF
# Summary of the method: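 NADPH consumption followed by fluorescence at 340/450 nm, t=0 and after 15 min at room temperature. Reaction started with cumene hydroperoxide (0.5 mM final) after 30 min compound–GPX4 preincubation; final 200 nM GPX4, 100 nM GR, 1 mM GSH, 0.5 mM NADPH.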
# 3D7 = experiment: qHTS profiling for inhibitors of Plasmodium falciparum proliferation (AID 504749); also: nearly all actives have a fitted effect of over 60% in size; conditions: P. falciparum in erythrocytes, SYBR Green DNA, 72 h; series mostly up to 28.7 µM
# Summary of the method: (§1)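 In a 72 h erythrocytic culture (37 C, humidified, 5% CO2) at 2.5% hematocrit and 0.3% starting parasitemia, compounds were tested; SYBR Green I in detergent lysis buffer stained parasite DNA overnight.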
# AA1029 = experiment: as above; conditions: P. falciparum in erythrocytes, SYBR Green DNA, 72 h; series mostly up to 28.7 µM
# Summary of the method: as §1
# AS120 = experiment: as above; conditions: P. falciparum in erythrocytes, SYBR Green DNA, 72 h; series mostly up to 28.7 µM
# Summary of the method: as §1
# ATS189 = experiment: as above; conditions: P. falciparum in erythrocytes, SYBR Green DNA, 72 h; series mostly up to 28.7 µM
# Summary of the method: as §1
# ATS95 = experiment: as above; conditions: P. falciparum in erythrocytes, SYBR Green DNA, 72 h; series mostly up to 28.7 µM
# Summary of the method: as §1
# C2A = experiment: as above; conditions: P. falciparum in erythrocytes, SYBR Green DNA, 72 h; series mostly up to 28.7 µM
# Summary of the method: as §1
# CP185 = experiment: as above; conditions: P. falciparum in erythrocytes, SYBR Green DNA, 72 h; series mostly up to 28.7 µM
# Summary of the method: as §1
# CP191 = experiment: as above; conditions: P. falciparum in erythrocytes, SYBR Green DNA, 72 h; series mostly up to 28.7 µM
# Summary of the method: as §1
# CP192 = experiment: as above; conditions: P. falciparum in erythrocytes, SYBR Green DNA, 72 h; series mostly up to 28.7 µM
# Summary of the method: as §1
# CP194 = experiment: as above; conditions: P. falciparum in erythrocytes, SYBR Green DNA, 72 h; series mostly up to 28.7 µM
# Summary of the method: as §1
# CP201 = experiment: as above; conditions: P. falciparum in erythrocytes, SYBR Green DNA, 72 h; series mostly up to 28.7 µM
# Summary of the method: as §1
# CP203 = experiment: as above; conditions: P. falciparum in erythrocytes, SYBR Green DNA, 72 h; series mostly up to 28.7 µM
# Summary of the method: as §1
# CP211 = experiment: as above; conditions: P. falciparum in erythrocytes, SYBR Green DNA, 72 h; series mostly up to 28.7 µM
# Summary of the method: as §1
# CP215 = experiment: as above; conditions: P. falciparum in erythrocytes, SYBR Green DNA, 72 h; series mostly up to 28.7 µM
# Summary of the method: as §1
# CP217 = experiment: as above; conditions: P. falciparum in erythrocytes, SYBR Green DNA, 72 h; series mostly up to 28.7 µM
# Summary of the method: as §1
# CP237 = experiment: as above; conditions: P. falciparum in erythrocytes, SYBR Green DNA, 72 h; series mostly up to 28.7 µM
# Summary of the method: as §1
# CP238 = experiment: as above; conditions: P. falciparum in erythrocytes, SYBR Green DNA, 72 h; series mostly up to 28.7 µM
# Summary of the method: as §1
# CP247 = experiment: as above; conditions: P. falciparum in erythrocytes, SYBR Green DNA, 72 h; series mostly up to 28.7 µM
# Summary of the method: as §1
# CP250 = experiment: as above; conditions: P. falciparum in erythrocytes, SYBR Green DNA, 72 h; series mostly up to 28.7 µM
# Summary of the method: as §1
smiles,measurement,setting,value
CO[C@H]1[C@@H](O)CC(OC2[C@@H](O)CC(OC3[C@@H](O)C[C@H](OC4CC[C@@]5(C)C(CCC6C5CC(O)[C@]5(C)[C@H](C7=CC(=O)OC7)CCC65O)C4)O[C@@H]3C)O[C@@H]2C)O[C@@H]1C (some centres not stated),Potency,[1],inactive
same,Potency,[2],inactive
same,Potency,[3],inactive
same,Potency,[4],inactive
same,Potency,[5],inactive
same,Potency,Furin (Homo sapiens),inactive
same,Potency,[6],inactive
same,Potency,[7],240 nM (active)
same,Potency,[8],inactive
same,Potency,[9],inactive
same,"activity change, negative = inhibition",[10],-97.7% [at 114 µM]
same,Potency,[11],inactive
same,Potency,[12],inactive
same,Potency,3D7,inactive
same,Potency,AA1029,inactive
same,Potency,AS120,inactive
same,Potency,ATS189,inactive
same,Potency,ATS95,inactive
same,Potency,C2A,inactive
same,Potency,CP185,inactive
same,Potency,CP191,inactive
same,Potency,CP192,inactive
same,Potency,CP194,inactive
same,Potency,CP201,inactive
same,Potency,CP203,inactive
same,Potency,CP211,inactive
same,Potency,CP215,inactive
same,Potency,CP217,inactive
same,Potency,CP237,inactive
same,Potency,CP238,inactive
same,Potency,CP247,inactive
same,Potency,CP250,inactive
